Screens as filed in PubChem BioAssay.
Pf growth 96h: P. falciparum growth inhibition at 96 hour, primary screen for plastid delayed-death inhibitors. P. falciparum luciferase reporter growth, 96 h. Potency, µM (doses to about 28.7 µM), for the others: at the highest dose activity change, negative = inhibition, usual class: inhibitors. 320,000 tested, 6.9% active; further: potency means the concentration at half of the fitted maximal effect; on the % scale 0 is the no-effect control and ±100 the full control effect
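Erythrocytes infected with luciferase-expressing P. falciparum were dispensed at 2% hematocrit and 0.05% parasitemia (final), then incubated with compounds 96 hours at 37 C in 5% CO2. Luminescence after detection reagent addition reported growth.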
Shiga inhibitor: inhibitors of Shiga toxin in Vero cells. 290,000 tested, 9.2% active. Vero cells, Shiga toxin protein synthesis inhibition reporter. inhibition, % at 38.7 µM; in the data active means inhibition mostly above about 28%, no sharp cut-off; inactive means mostly below about 43%; further: 0% is about no effect
AMA1-RON2 inh: disrupts binding of P. falciparum AMA1 to RON2; Potency, µM (doses to about 58.2 µM), without a hit: top-dose activity change, negative = inhibition, actives largely listed as inhibitors; AlphaScreen AMA1-biotinylated RON2 peptide binding; 360,000 tested, 0.2% active;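 further: potency means the concentration at half of the fitted maximal effect; 0% = vehicle wells and -100% = peptide control; nearly all actives have a fitted effect of over 45% in size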
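AMA1 (3D7) with his tag at 25 nM final met compounds first, then biotinylated RON2 peptide at 25 nM; detection used donor plus acceptor beads, 10 µg/mL apiece, read by AlphaScreen after 30 min at room temperature.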
Pf growth 48h: P. falciparum growth inhibition at 48 hours (one generation) | P. falciparum luciferase growth in erythrocytes, 48 h | Potency, µM (titrated, usually from 28.7 µM), for the others: top-dose activity change, negative = inhibition, hits mostly inhibitors | 310,000 tested, 5.9% active; further: potency means the concentration at half of the fitted maximal effect; on the % scale 0 is the no-effect control and ±100 the full control effect
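Erythrocytes infected with P. falciparum carrying an integrated firefly luciferase reporter (2% hematocrit, 0.1% parasitemia final) were exposed to compounds in RPMI 1640 with 0.5% Albumax at 37 C, 5% CO2. Growth inhibition was scored as reduced luminescence.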
SARS PLP yeast: SARS-CoV PLP inhibition in yeast; S. cerevisiae expressing SARS-CoV PLpro, growth rescue; Potency, µM (top dose mostly 32.9 µM), inactives show at the highest dose activity, positive = growth rescue, actives largely listed as activators; 330,000 tested, 0.19% active; AID 485353; calls by dose curve; further: potency means the concentration at half of the fitted maximal effect; 0% is about no effect; nearly all actives have a fitted effect of over 55% in size
Cycloheximide cs: affects cycloheximide protein synthesis inhibition readout, counter-screen; 300,000 tested, 12% active; AID 2314; max response, %; cell reporter, cycloheximide protein synthesis inhibition counterscreen; in the data active means max response mostly above about 13%, no sharp cut-off; inactive means mostly below about 14%; further: read at 38.3 µM for the half of the compounds with a filed dose; 0% is about no effect
* = called active by the depositor; ? = inconclusive; · = no result given; [ ] = remark or other dose. The list is not random: actives were taken first. Their share in the collection is about 19%. Unless noted, the call rests on the fitted dose curve; in most records, active means well fitted curve in the direction sought with a large enough effect; inconclusive means small, poorly fitted or top-dose-only effect, or another doubt; inactive means no such curve, though single readings can be large; an effect the other way counts as inactive or inconclusive.

SMILES | Pf growth 96h | Shiga inhibitor | AMA1-RON2 inh | Pf growth 48h | SARS PLP yeast | Cycloheximide cs
Cc1noc(/C=C/c2ccco2)c1S(=O)(=O)N1CCC(C(=O)N2CCc3ccccc3C2)CC1 | ? | 47* | -13% | 9.3µM* | -4% | 19*
CSc1ccc(S(=O)(=O)NCC(=O)OCC(=O)N2CCCCC2C)cc1[N+](=O)[O-] (configuration not stated) | 14% | · | 10% | ? | -2% | ·
COCCn1c(C)c(C)c2c(NCCc3ccccc3)ncnc21 | 122% | 67* | ? | 34% | 0% | 25*
CC(C)(C)OC(=O)NNC(=O)NC12CC3CC(CC(C3)C1)C2 | ? | -4 | 8% | 5%[5.75 µM] | 0% | 10
O=C1C2C3CCC(C3)C2C(=O)N1Cc1ccccc1 (configuration not stated) | ? | -38 | -8% | 18% | -6% | 5
O=C(NCCOc1ccccc1)c1cc2ccccc2o1 | · | 117* | -12% | 170% | · | 45*
Fc1cccc(F)c1/C=C/c1ccc2ccccc2n1 | 126% | 54* | 7% | 88% | -35% | 24*
Cc1ccc(S(=O)(=O)NCCC(=O)N2CCC(Cc3ccccc3)CC2)cc1 | ? | · | 16% | ? | -16% | ·
CC(C)Cn1c(=O)c(CCC(=O)Nc2ccc(N3CCOCC3)cc2)nc2cc(Cl)ccc21 | 20% | 4 | 1% | ? | 5% | 8
N#C/C(=C/c1ccc(N2CCOCC2)o1)c1ccc(Cl)cc1 | 218% | 37 | -22% | 160% | -16% | 36*
COC(=O)C1=CN(Cc2ccc(OC)cc2)C=C(C(=O)OC)C1c1ccsc1 | 38% | 5 | 35% | 7.4µM* | 1% | -1
C=CCNC(=O)/C(=C\c1ccc(OC)cc1)NC(=O)c1ccc([N+](=O)[O-])cc1 | 38% | -5 | 11% | 14% | 0% | 14
Cc1nc(C)c(NC(=O)N2CCc3ccccc32)cc1NC(=O)N1CCc2ccccc21 | · | 3 | -1% | ? | 2% | -3
O=C(Nc1sc2c(c1C(=O)O)CCCC2)c1ccc(F)cc1 | ? | 49* | -1% | 40% | -20% | 33*
CN1CCC(N(C)CC(C)(C)NS(=O)(=O)c2ccccc2)CC1 | 11% | -6 | 1% | 11% | 1% | 1
NNC(=O)/C(=C\c1ccc(Br)cc1)NC(=O)c1cccs1 | 20% | 27 | 2% | -8% | -1% | -3
CN(C(=O)c1cccc(NC(=O)Cc2ccc(NC(=O)C3CCN(C(=O)C4CCCC4)CC3)cc2)c1)C1CCCC1 | · | · | -3% | · | · | ·
COc1ccc(N(C)S(=O)(=O)c2cccc(C(=O)N3CCN(c4ccccc4)CC3)c2)cc1 | ? | · | ? | 10µM* | -4% | ·
CC(C)(C)C(=O)N1CCN(c2ccc(NC(=O)c3ccc([N+](=O)[O-])o3)cc2)CC1 | 7.4µM* | 39* | -16% | ? | 1% | 52*
